FBW7 activator: human FBW7 E3 ligase activation, primary screen; Q969H0; AlphaScreen FBW7–phospho-cyclin E peptide binding, activator screen; normalized activity (activation), % at 26.1 µM; actives 0.13% (n = 650,000); AID 1259310; in the data active = normalized activity above about 1.9%;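 also: purified mutant Fbw7 with reduced substrate affinity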
MITF primary: blocks human microphthalmia-associated transcription factor; O75030; AlphaScreen MITF homodimerization, bead proximity signal; inhibition, % at 2.6 µM; actives 0.91% (n = 650,000); AID 1259374; in the data active = inhibition above about 50%;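 also: 0% = vehicle wells with protein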
GPR151 ag: activators of human GPR151; PathHunter beta-arrestin GPR151 cells, luminescence; Q8TDV0; actives 1% (n = 650,000); activation, % at 11.2 µM; in the data active = activation above about 4.9%;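 also: 0% = median of compound wells and 100% = cells with positive control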
Target sequence (Q8TDV0 whole entry, looked up): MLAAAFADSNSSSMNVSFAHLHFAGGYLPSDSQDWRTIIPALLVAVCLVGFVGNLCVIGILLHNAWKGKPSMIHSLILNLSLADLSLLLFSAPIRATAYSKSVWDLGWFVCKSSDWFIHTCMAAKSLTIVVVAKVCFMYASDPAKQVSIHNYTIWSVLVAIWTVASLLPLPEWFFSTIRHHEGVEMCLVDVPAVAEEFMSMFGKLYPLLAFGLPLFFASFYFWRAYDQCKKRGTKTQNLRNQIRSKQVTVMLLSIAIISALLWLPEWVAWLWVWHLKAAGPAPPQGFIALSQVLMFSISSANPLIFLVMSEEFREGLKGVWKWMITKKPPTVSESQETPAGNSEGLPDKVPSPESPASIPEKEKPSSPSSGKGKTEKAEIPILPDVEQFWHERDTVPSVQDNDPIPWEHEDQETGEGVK
TEAD-YAP inh: TEAD-YAP interaction inhibition; actives 1.4% (n = 640,000); HEK-TIYL cells, TEAD-Gal4/YAP UAS-luciferase luminescence; inhibition, % at 9.12 µM; AID 1259422; in the data active = inhibition above about 32%;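 also: 0% = median of test compound wells and 100% = reference inhibitor wells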
MITF inh conf: confirmation of human MITF inhibitors | inhibition, % at 2.6 µM | AID 1259372 | AlphaScreen MITF homodimerization, biotin/His-MITF beads | actives 16% (n = 4,700) | shares compounds with MITF primary;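 active = inhibition above a cutoff derived from the DMSO control wells, cut at about 28% in these data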;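 also: 0% = MITF dimer wells with DMSO only; inhibitors lower the bead chemiluminescence by keeping MITF from dimerizing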
AS interf DR: AlphaScreen optical interference, dose response counter-screen; shares compounds with MITF primary; AlphaScreen optical interference counterscreen, cell-free; IC50, µM; actives 6% (n = 480); AID 1259373; call rule not given here
AS interf ctr: counter-screen: compounds optically interfering with AlphaScreen. AID 1259376. actives 7.6% (n = 4,700). shares compounds with MITF primary. inhibition, % at 2.6 µM. LysRS AlphaScreen counterscreen, signal interference, triplicate;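 active = inhibition above a cutoff derived from the DMSO control wells, cut at about 30% in these data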
* marks the source's active call; other numbers are inactive results; / = no result shown. This is a sample that favours compounds with a hit; in the whole collection about 3.5% have one here.

SMILES | FBW7 activator | MITF primary | GPR151 ag | TEAD-YAP inh | MITF inh conf | AS interf ctr | others
Cc1ccc(C(C)(C)C)c(OCCOCCN(C)C)c1 | 0 | 68* | -1 | 0 | -3 | -8
COc1ccc2oc(=O)c(-c3cn4cccnc4n3)cc2c1 | 0 | 72* | 0 | -26 | 4 | 12
COc1cc(NC(=O)c2cc(Cl)ccc2[N+](=O)[O-])c(OC)cc1Cl | 0 | 0 | 1 | 6 | / | /
CCOc1ccc(-c2csc(-c3ccccn3)n2)cc1 | 0 | 0 | -4 | -19 | / | /
CCCCNCCOCCOc1cc(C)ccc1Cl | 0 | 54* | -1 | 0 | 11 | 8
COc1cc(CN2CCN(Cc3ccccc3Cl)CC2)cc2c1OCO2 | 0 | 76* | -1 | -2 | 15 | 12
O=C(Cn1ncc2c1-c1ccccc1OC2)NCc1ccc(F)cc1 | 0 | -7 | -1 | -2 | / | /
Cc1sc(NC(=O)CN2CCN(C/C=C/c3ccccc3)CC2)c(C(N)=O)c1C | 0 | 2 | 0 | 4 | / | /
COc1ccc(-c2cc(C(=O)Nc3ccccc3C(=O)O)c3ccccc3n2)cc1OC | 1 | -12 | -1 | -14 | / | /
CC(=O)NCC(c1cccs1)S(=O)(=O)c1ccc(C)cc1 (stereo not given) | 1.9* | 51* | 1 | -7 | 60* | -8 | AS interf DR=>6.4
C1=CCC(CN2CCN(C3CCCCC3)CC2)CC1 (stereo not given) | 0 | 51* | 0 | -1 | 12 | 16
OC(CNC1CC1)COCc1ccccc1F (stereo not given) | 0 | 59* | -1 | 1 | 8 | -11
c1cncc(CN2CCN(Cc3ccc4ccccc4c3)CC2)c1 | 0 | 81* | 0 | 14 | 10 | 12
CCCCN1C(=O)C(=O)N(CC(=O)Nc2ccc(C)c(Cl)c2)C1=O | 0 | 66* | 0 | 4 | -12 | -5
O=C(Cc1cccs1)N/N=C\c1ccc(O)cc1 | 0 | 18 | -2 | -12 | / | /
COc1ccc(Cc2nn3c(-c4ccncc4)nnc3s2)cc1 | 0 | 9 | -2 | 8 | / | /
c1ccc(-c2nc(NCCCn3ccnc3)cc(-c3cccnc3)n2)cc1 | -1 | 54* | 0 | 11 | 34* | 44*
COc1cc(C2C(C(=O)OC3CCCCC3)=C(C)NC3=C2C(=O)CC(C)(C)C3)cc(Cl)c1O (stereo not given) | 0 | 0 | 1 | -5 | / | /
Cc1ncc(CO)c(/C=N/NC(N)=S)c1O | 0 | 105* | 0 | 0 | 6 | 27
COc1ccccc1CC1=NS(=O)(=O)c2ccccc2N1 | 0 | 19 | 1 | 13 | / | /
COc1cc(Nc2ncc(C)c(NCc3cccnc3)n2)cc(OC)c1OC | 0 | 20 | 2 | -13 | / | /
CCn1c(C)[n+](CC)c2ccc(Cl)cc21 | 0 | 57* | 1 | -2 | -2 | 3
O=C(c1cccs1)N1CCC(N2CCCCCC2)CC1 | 1 | 55* | -2 | 9 | -7 | -7
O=C1CS(=O)(=O)C(c2ccccc2)N1c1ccccc1 (stereo not given) | 0 | 72* | 3 | -2 | -2 | -1
COc1cc(OC)c(OC)cc1CN1CCN(Cc2cc(OC)c3c(c2)OCO3)CC1 | 0 | 59* | -1 | 4 | -8 | -6
SMILES | FBW7 activator | MITF primary | GPR151 ag | TEAD-YAP inh | MITF inh conf | AS interf ctr | others
NC(=O)Cn1cnc2sc3c(c2c1=O)CCC3 | 0 | 66* | 0 | -6 | 60* | 3 | AS interf DR=>6.5
CC(C)(C)n1nc2c(c1NC(=O)c1cc(Cl)ccc1Cl)CSC2 | 0 | 4 | -1 | 3 | / | /
Cc1cccc(-n2ncc3c(NC(c4ccccc4)c4ccccc4)ncnc32)c1 | 0 | -5 | 0 | -9 | / | /
CCC(C)NC(=O)C1=CC(c2ccc(OC)c(OC)c2)=NS(=O)(=O)N1C (stereo not given) | 0 | 8 | 1 | 12 | / | /
CCOc1ccc(NC(=O)C2CC(=O)N(CC)C(=Nc3ccc(OC)cc3)S2)cc1 (stereo not given) | 0 | 15 | -1 | 5 | / | /
C=CCNC1CCN(c2ccc(NC(=O)c3ccc(OC)cc3)cc2)CC1 | 0 | 60* | 0 | -19 | -1 | -2
Cc1ccnn1CCC(=O)N[C@@H](C)Cn1nnc2ccccc21 | 0 | 13 | 0 | -2 | / | /
COc1ccc(S(=O)(=O)N(Cc2cc3ccc(C)cc3[nH]c2=O)CC2CCCO2)cc1 (stereo not given) | 0 | 69* | -1 | 12 | 10 | 17
CCN1c2ncccc2C(=O)NC12CCN(C(=O)c1cccc3nccnc13)CC2 | 1 | 6 | 1 | 2 | / | /
CN(CC(=O)NC1CCCC1)S(=O)(=O)c1ccccc1 | 0 | 0 | 0 | 8 | / | /
CCOc1cccc(-c2cc(C(=O)N/N=C(\C)c3ccccc3O)[nH]n2)c1 | 0 | 22 | -1 | -14 | / | /
O=C(Nc1cccc(N=Cc2cc([N+](=O)[O-])cc([N+](=O)[O-])c2O)c1)c1ccco1 | 0 | 13 | 0 | -2 | / | /
Cc1ccc(/C=C/C(=O)NCc2ccco2)o1 | 0 | 64* | -1 | -10 | 66* | 39*
COc1ccc(NC(=S)NCC(C)C)c(OC)c1 | 0 | 65* | 0 | 7 | 12 | 14
O=C(CNCCN1CCCCC1)Nc1ccccc1N1CCOCC1 | 0 | 86* | 2 | -5 | 5 | 12
COCCNC(=O)/C(C#N)=C/c1ccccc1I | 0 | 11 | -1 | 4 | / | /
COc1cccc(OC)c1C(=O)N1CCN(Cc2ccc(Br)cc2)CC1 | 1 | 64* | 0 | 5 | 4 | -2
Cc1cccc(C)c1OCCCCN1CCNCC1 | 0 | 64* | 1 | 7 | 5 | 2
COc1cc(C2C(C#N)=C(N)OC3=C2C(=O)CCC3)cc(Br)c1O (stereo not given) | 0 | 0 | 0 | 8 | / | /
COC(=O)c1ccc2c(c1)C(=O)N(c1ccc(C)c(C)c1)C2=O | 0 | 4 | 1 | 2 | / | /
COCCNC(=O)c1ccccc1NC(=O)C(C)N(c1ccc(C)cc1)S(C)(=O)=O (stereo not given) | 0 | -8 | 2 | 2 | / | /
CCOC(=O)C(=O)Nc1nnc(-c2ccccc2C)s1 | 0 | -2 | -1 | 15 | / | /
CC(C)C(c1nnnn1Cc1ccc(F)cc1)N1CCN(C2CCCC2)CC1 (stereo not given) | 0 | 17 | -1 | 4 | / | /
COc1cc(CN2CCN(c3ccccc3)CC2)cc([N+](=O)[O-])c1O | 0 | 52* | -1 | 7 | 0 | 1
COc1cc(OC)c(OC)cc1CN1CCN(Cc2ccco2)CC1 | 0 | 81* | 0 | 7 | 15 | 21
COC(=O)c1ccc(-c2cc(Cl)cc3c2OC(CNC(=O)c2cccnc2)C3)cc1 (stereo not given) | 0 | -4 | 0 | 18 | / | /
COc1ccccc1CN1CCN(C2CCCCC2)CC1 | 0 | 70* | -1 | -1 | -5 | -4

Screens deposited in PubChem BioAssay by The Scripps Research Institute Molecular Screening Center.
